According to PubChem BioAssay (NCI):
The panel holds about 83,000 compounds, 20% with a hit somewhere; the sample as a whole holds those more often.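 Single-dose data. Exposure time 48 hours. Values below 10 considered active.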 A number with no mark means an inactive call. Calls of active or inactive are those of the source.

The compounds below were run on OVCAR-4 ovarian (assay: NCI-60 one-dose screen, 48 h (100 = growth as untreated, 0 = no growth, -100 = all killed)). Conditions: 10 µM unless noted.
Work on `N=C(N)c1ccc(-c2ccc(-c3ccco3)o2)cc1F` yielded a growth of 42%. `CCOC(=O)Cn1c(-c2nonc2NC(=O)c2ccccc2F)nc2ccccc21` gave a growth of 90.8%. For `CC(C)OC1OC(OC(C)C)C(OC(C)C)OC1OC(C)C` (configuration not stated), the growth was 88.9%. With `Cc1nn(-c2ccccc2)c2nc3c(nc12)C1=NCCN1C(c1ccc(Cl)cc1)N3` (configuration not stated) the growth was 80.3%. For `COc1ccc(-c2ccc(-c3ccc(C(=N)N)s3)s2)cc1`, the growth was -56.4% (active). For `N=C(N)c1ccc(-c2ccc(-c3cccs3)s2)cc1F`, the growth was -59.1% (active). With `Cc1csc(N/N=C/c2ccncc2)n1` the growth was 116%. For `CCCCCCCCCCCCCCCC1=NCCN1`, the growth was 78%. Work on `CCS(=O)(=O)Nc1cccc(Nc2c3cccc(C)c3nc3c(C)cccc23)c1OC` yielded a growth of 83.5%. `N/C(=N\O)c1ncc(-c2ccc(C(F)(F)F)cc2)c(NC2CCCCCC2)n1` was tested, and the growth was -6.06% [100 µM] (active). `N/N=C(\C(=N\N)c1ccccc1)c1ccccc1` gave a growth of 77.3%. For `COc1cc(/C=C/c2cc(/C=C/c3ccc(O)c(OC)c3)n(C(=O)Nc3ccc(F)c(Cl)c3)n2)ccc1O`, the growth was 9.26% (active). Work on `Cc1cc(Nc2c3ccccc3nc3ccccc23)ccc1NS(C)(=O)=O` yielded a growth of 48.1%. For `O=C(CC(=O)c1ccccc1F)Nc1ccc([N+](=O)[O-])cc1`, the growth was 92.8%. In the case of `CCCCCCCCCCCC1=NC(C)(C)CN1CCO`, the growth was 72.6%. For `COc1cc2ccc(C(C)=O)cc2cc1OC`, the growth was 120%. For `Cc1ccccc1Nc1n[nH]c(Cc2ccccc2)n1`, the growth was 112%. `CNC1=C([N+](=O)[O-])C(c2ccccc2O)C(C#N)=C(c2cccs2)O1` (configuration not stated) showed a growth of 82.4%. For `CCN(C(=O)CCl)C(C)(C)C(SSSC(c1ccc(Cl)cc1)C(C)(C)N(CC)C(=O)CCl)c1ccc(Cl)cc1` (configuration not stated), the growth was 49.3%. With `COc1cc2c(cc1OC)-c1cc(OC)c(OC)cc1C(CN(C)C)C2` (configuration not stated) the growth was -20.7% [100 µM] (active). `CCCCOC(=O)c1cc(O)c(O)c(O)c1` gave a growth of 58.9%. For `FC(F)(F)c1cc(-c2nnc3n2N=C(Cl)CS3)cc(C(F)(F)F)c1`, the growth was 123%. For `COc1cc2ncnc(Nc3ccc(S(=O)(=O)Nc4cc(C)on4)cc3)c2cc1OCCCN1CCN(c2ccc([N+](=O)[O-])cc2)CC1`, the growth was 111%. `COc1ccc(/C=N/NC(N)=S)c(OC)n1` was tested, and the growth was 93.9%. Work on `O=C1c2cccc3cccc(c23)C(=O)N1CCCCCCCCCCN1C(=O)c2cccc3cccc(c23)C1=O` yielded a growth of 95%. Compound `O=C1OC(/C=C/c2ccccc2)=NC/1=C/c1ccccc1[N+](=O)[O-]` has a growth of 94.2%. `C=C(c1ccc(C(=O)NCCCn2ccnc2)cc1)c1cc2c(cc1C)C(C)(C)CCC2(C)C` gave a growth of 37%. `O=[N+]([O-])c1ccc(Sc2nc(Cl)nc(NC3CCCC3)n2)cc1` was tested, and the growth was -100% [100 µM] (active). With `O=C(NCCN1CCCCC1)n1cc(-c2ccncc2)c(-c2ccc(Cl)c(O)c2)n1` the growth was 122%. Work on `CC(C)(C)c1cc(C[P+](c2ccccc2)(c2ccccc2)c2ccccc2)cc(C(C)(C)C)c1O` yielded a growth of 16.2%. With `N#Cc1ccc(-c2ccc(-c3cccs3)o2)cc1F` the growth was 77.5%. Compound `Cc1cccc2nc3ccccc3c(Nc3ccc(NS(C)(=O)=O)cc3)c12` has a growth of 77.5%. For `COc1cc(OC)cc(-c2ccc(-c3ccc(C(=N)N)s3)s2)c1`, the growth was -54.2% (active). Work on `C=C1C(=O)O[C@H]2[C@H]1CC/C(COC(=O)NCc1[nH]nc3ccccc13)=C\CC[C@@]1(C)O[C@@H]21` yielded a growth of 67.9%. For `COC(=O)[C@H](Cc1cn(C)cn1)NC(=O)[C@H](CC(C)C)NC(=O)Nc1cc(C(F)(F)F)cc(C(F)(F)F)c1`, the growth was -97% [100 µM] (active). With `COC(=O)[C@@H](Cc1c[nH]c2ccccc12)NC(=O)/C=C/c1ccccc1` the growth was 63.1%. `CCOC(=O)C(CCCCC(NC(C)=O)(C(=O)OCC)C(=O)OCC)(NC(C)=O)C(=O)OCC` gave a growth of 107%.
